Laboratory results taken from paper PMC5540273 (PLoS ONE, 2017).

The compounds below were run on T1, YSK1. Details: concentration: 1 μM, replicates: in singlicate; n = 1.
T1 construct: gene STK25
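Also: KINOMEscan kinase panel screen.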

SMILES	%Inh [%]
COc1cc(Nc2nccc(N3CCC(NC(=O)Nc4cc(C)ccc4C)C3)n2)cc(OC)c1OC (centres unmarked) [GSK1379762]	0
COc1ccc(CNC(=O)NC2CCN(c3ccnc(Nc4cc(OC)c(OC)c(OC)c4)n3)C2)cc1 (centres unmarked) [GSK1379748]	9
O=S(=O)(c1ccc(-c2ccnc3[nH]ccc23)cc1)N1CCCC1 [GSK846226]	21
Cc1cccc(-c2nc(Nc3cccc(C(N)=O)c3)c3ccccc3n2)n1 [GW876019]	12
O=C(Nc1n[nH]c2cc(-c3cccc(F)c3F)ccc12)C1CC1 [SB-733894]	0
O=C(Nc1ccc2c(c1)OCO2)NC1CCN(c2ccnc(Nc3ccc(F)cc3)n2)C1 (centres unmarked) [GSK1379724]	0
COc1ccc2nc(-c3cccc(C)n3)nc(Nc3ccncc3)c2c1 [GSK204919]	0
Cc1ccc(-c2cc(-c3c[nH]nc3-c3ccccn3)ccn2)cc1 [GW684088]	10
COc1ccccc1CNC(=O)c1cc(C(=O)c2ccccc2C)c[nH]1 [GSK364507]	0
O=c1cc(N2CCOCC2)nc2n(Cc3cccc(Cl)c3Cl)ccn12 [GSK2286295]	8
CCCc1ccc(S(=O)(=O)NC2CCN(c3ccnc(Nc4ccc(F)cc4)n3)C2)cc1 (centres unmarked) [GSK1379715]	100
Cc1cccc(-c2nc(Nc3ccncc3)c3ccccc3n2)n1 [GW855857]	0
COc1cc2ncnc(Nc3ccc4nc(-c5ccccc5)[nH]c4c3)c2cc1OC.Cl [GW282450]	6
COc1ccccc1-c1ccc2c(NC(=O)C3CC3)n[nH]c2n1 [SB-711239]	0
Cl.O=C(Nc1cccc(-c2nn3ncccc3c2-c2ccnc(Nc3cccnc3)n2)c1)c1c(F)cccc1F [GSK312879]	0
Nc1nc(-c2nccs2)c(-c2ccnc3ccccc23)s1 [GW693542]	10
CN(C)CCN(C)C(=O)c1cc(-c2ccncc2)c(-c2ccc(Cl)c(O)c2)o1.Cl.Cl [SB-710397]	0

SMILES	%Inh [%]
Nc1ncnc2[nH]c(-c3ccccc3)nc12 [AH5015]	0
Cc1ccc(C(=O)Nc2ccc(Nc3ccnc4cc(-c5ccccn5)ccc34)cc2O)cc1.Cl [GW440146]	0
Cc1ccc(NC(=O)Nc2cccc(Cl)c2)cc1-c1ccc(C(=O)Nc2ccncc2)cc1 [GSK1398468]	14
Fc1cccc(COc2nnc(-c3ccc4c(c3)CCO4)o2)c1	0
COc1cccc(-c2cc(-c3c[nH]nc3-c3ccccn3)ccn2)c1 [GW680338]	0
COc1cc2ncn(-c3cc(OCC4CCCO4)c(C(N)=O)s3)c2cc1OC (centres unmarked) [GSK204607]	22
CS(=O)(=O)c1ccc(-c2c(-c3ncn[nH]3)sc(N3CCOCC3)c2C#N)cc1	0
Cl.NC(=O)c1cccc(Nc2nccc(Nc3ccc(Oc4cccc(Cl)c4)c(Cl)c3)n2)c1 [GW659008]	0
Cc1cccc(-c2cc(Nc3ccncc3)c3ccccc3n2)n1 [GSK223675]	8
CC1=C(C(=O)Nc2cc3cn[nH]c3cc2F)C(c2ccc(C(F)(F)F)cc2)CC(=O)N1 (centres unmarked) [GSK429286]	0
Cc1nnc(-c2ccc3occ(-c4ccc(S(C)=O)cc4)c3c2)[nH]1 (centres unmarked)	0
Cc1c(Cn2ccn3c(=O)cc(N4CCOCC4)nc23)cccc1C(F)(F)F [GSK2289044]	0
CC(C)(C)c1ccc(C(=O)Nc2cn3cc(-c4cccnc4)ccc3n2)cc1	1
O=C(Nc1n[nH]c2nc(-c3nccs3)c(Br)cc12)C1CC1 [SB-742251]	9
Cc1csc(-c2nc(Nc3ccncc3)c3ccccc3n2)n1 [GW869640]	0
C[C@@H]1CCCCN1c1cc(-c2ccc3c(N)n[nH]c3c2)nc(N)n1 [GSK2258759]	0
Cc1cc(NCC(c2ccccc2)c2ccccc2)nc(NCc2ccc(C(F)(F)F)cc2)n1 [GW497681]	0

These compounds were tested on T2, YSK4. Details: concentration: 1 μM, replicates: in singlicate; n = 1.
T2 construct: gene MAP3K19

SMILES	%Inh [%]
COc1cc(Nc2nccc(N3CCC(NC(=O)Nc4cc(C)ccc4C)C3)n2)cc(OC)c1OC (centres unmarked) [GSK1379762]	27
COc1ccc(CNC(=O)NC2CCN(c3ccnc(Nc4cc(OC)c(OC)c(OC)c4)n3)C2)cc1 (centres unmarked) [GSK1379748]	13
O=S(=O)(c1ccc(-c2ccnc3[nH]ccc23)cc1)N1CCCC1 [GSK846226]	63
Cc1cccc(-c2nc(Nc3cccc(C(N)=O)c3)c3ccccc3n2)n1 [GW876019]	0
O=C(Nc1n[nH]c2cc(-c3cccc(F)c3F)ccc12)C1CC1 [SB-733894]	74
O=C(Nc1ccc2c(c1)OCO2)NC1CCN(c2ccnc(Nc3ccc(F)cc3)n2)C1 (centres unmarked) [GSK1379724]	39
COc1ccc2nc(-c3cccc(C)n3)nc(Nc3ccncc3)c2c1 [GSK204919]	13
Cc1ccc(-c2cc(-c3c[nH]nc3-c3ccccn3)ccn2)cc1 [GW684088]	2
COc1ccccc1CNC(=O)c1cc(C(=O)c2ccccc2C)c[nH]1 [GSK364507]	28
O=c1cc(N2CCOCC2)nc2n(Cc3cccc(Cl)c3Cl)ccn12 [GSK2286295]	23
CCCc1ccc(S(=O)(=O)NC2CCN(c3ccnc(Nc4ccc(F)cc4)n3)C2)cc1 (centres unmarked) [GSK1379715]	31
Cc1cccc(-c2nc(Nc3ccncc3)c3ccccc3n2)n1 [GW855857]	0
COc1cc2ncnc(Nc3ccc4nc(-c5ccccc5)[nH]c4c3)c2cc1OC.Cl [GW282450]	35
COc1ccccc1-c1ccc2c(NC(=O)C3CC3)n[nH]c2n1 [SB-711239]	0
Cl.O=C(Nc1cccc(-c2nn3ncccc3c2-c2ccnc(Nc3cccnc3)n2)c1)c1c(F)cccc1F [GSK312879]	32
Nc1nc(-c2nccs2)c(-c2ccnc3ccccc23)s1 [GW693542]	28
CN(C)CCN(C)C(=O)c1cc(-c2ccncc2)c(-c2ccc(Cl)c(O)c2)o1.Cl.Cl [SB-710397]	57

SMILES	%Inh [%]
Nc1ncnc2[nH]c(-c3ccccc3)nc12 [AH5015]	94.4
Cc1ccc(C(=O)Nc2ccc(Nc3ccnc4cc(-c5ccccn5)ccc34)cc2O)cc1.Cl [GW440146]	14
Cc1ccc(NC(=O)Nc2cccc(Cl)c2)cc1-c1ccc(C(=O)Nc2ccncc2)cc1 [GSK1398468]	92.3
Fc1cccc(COc2nnc(-c3ccc4c(c3)CCO4)o2)c1	31
COc1cccc(-c2cc(-c3c[nH]nc3-c3ccccn3)ccn2)c1 [GW680338]	0
COc1cc2ncn(-c3cc(OCC4CCCO4)c(C(N)=O)s3)c2cc1OC (centres unmarked) [GSK204607]	53
CS(=O)(=O)c1ccc(-c2c(-c3ncn[nH]3)sc(N3CCOCC3)c2C#N)cc1	18
Cl.NC(=O)c1cccc(Nc2nccc(Nc3ccc(Oc4cccc(Cl)c4)c(Cl)c3)n2)c1 [GW659008]	0
Cc1cccc(-c2cc(Nc3ccncc3)c3ccccc3n2)n1 [GSK223675]	13
CC1=C(C(=O)Nc2cc3cn[nH]c3cc2F)C(c2ccc(C(F)(F)F)cc2)CC(=O)N1 (centres unmarked) [GSK429286]	9
Cc1nnc(-c2ccc3occ(-c4ccc(S(C)=O)cc4)c3c2)[nH]1 (centres unmarked)	44
Cc1c(Cn2ccn3c(=O)cc(N4CCOCC4)nc23)cccc1C(F)(F)F [GSK2289044]	43
CC(C)(C)c1ccc(C(=O)Nc2cn3cc(-c4cccnc4)ccc3n2)cc1	66
O=C(Nc1n[nH]c2nc(-c3nccs3)c(Br)cc12)C1CC1 [SB-742251]	95.4
Cc1csc(-c2nc(Nc3ccncc3)c3ccccc3n2)n1 [GW869640]	38
C[C@@H]1CCCCN1c1cc(-c2ccc3c(N)n[nH]c3c2)nc(N)n1 [GSK2258759]	0
Cc1cc(NCC(c2ccccc2)c2ccccc2)nc(NCc2ccc(C(F)(F)F)cc2)n1 [GW497681]	13
